Reference: the supplement of paper PMC10981050
Values joined by “and” are separate entries in the source; they are usually repeats but may differ in a detail not shown here. Identical values can stand only once. Counter-ions that a name gives are not always drawn.

Tests used:
Assay in all cases: cell viability relative to vehicle control; higher = less cytotoxic
Conditions in all cases: 10 µM
K562 = test system: K562
How it was run: (§1)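 Four leukaemia lines, as CRISPR-edited mutant clones and isogenic wild-type clones, were tested against Selleck bioactive, kinase and epigenetic probe libraries after removal of identity-inconsistent compounds. Cells were exposed to a single 10 µM dose for 48 h, and CellTiter-Glo luminescence was then read. Viability was calculated relative to the on-plate vehicle control.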

MARIMO = test system: MARIMO
How it was run: as §1

MOLM14 = test system: MOLM14
How it was run: as §1

OCI-AML2 = test system: OCI-AML2
How it was run: as §1

Compound | cell viability (K562; SRSF2 genotype: SRSF2 P95H/wt) | cell viability (K562; SRSF2 genotype: SRSF2 wt/wt) [%] | cell viability (MARIMO; SRSF2 genotype: SRSF2 P95H/wt) [%] | cell viability (MARIMO; SRSF2 genotype: SRSF2 wt/wt) [%] | cell viability (MOLM14; SRSF2 genotype: SRSF2 P95H/wt) [%] | cell viability (MOLM14; SRSF2 genotype: SRSF2 wt/wt) [%] | cell viability (OCI-AML2; SRSF2 genotype: P95H/wt) [%] | cell viability (OCI-AML2; SRSF2 genotype: wt/wt) [%]
CN1CCc2cc3c(cc2C1C1OC(=O)c2c1ccc1c2OCO1)OCO3 (single isomer, unassigned; (+)) [(+)-Bicuculline] | 102% and 97.1% | 96.5 | 97.6 | 106 | 99.2 | 99.5 | 93.9 | 96.7
COC1=CC23CCN(C)C(Cc4ccc(OC)c(O)c42)C3=CC1=O (stereo not given) [Sinoacutine] | 110% and 102% | 101 | 103 | 101 | 108 | 103 | 101 | 104
COc1ccc2c(c1OC)CC1c3c(cc4c(c3-2)OCO4)CCN1C (stereo not given) [Crebanine] | 93.7% and 93.3% | 95.9 | 80.5 | 83 | 95.9 | 93.4 | 80.6 | 84.5
CC[C@]12C=CCN3CC[C@]4(C(=C(C(=O)OC)C1)Nc1ccccc14)[C@@H]32 [Tabersonine] | 17.7% and 27% | 30.1 | 19.1 | 18.7 | 11.3 | 4.06 | 7.01 | 14.7
C=C1CCC2C(/C=C(\C)C(=O)C3(OC(C)=O)CC(C)C(OC(=O)c4ccccc4)C3C1OC(C)=O)C2(C)C (stereo not given) [Euphorbia factor L3] | 48% and 62.5% | 59.5 | 34.8 | 33.8 | 47.6 | 32.9 | 65.8 | 22.4
NCC(=O)O.[C-]#[O+].[C-]#[O+].[C-]#[O+].[Cl][Ru] | 104% and 93.3% | 96.2 | 88.5 | 99.2 | 88.6 | 90.8 | 91.9 | 114
C=C1[C@H]2C[C@@]3([C@@H]1O)[C@@H](CC2=O)[C@]12[C@@H]4C[C@H]3[C@H]1N(CC)C[C@]4(C)CC[C@@H]2O [Songorine] | 96.8% and 99.6% | 101 | 98 | 98.8 | 102 | 98.4 | 103 | 103
O=P1(NCCCl)OCCCN1CCCl (stereo not given) [Ifosfamide] | 98.8% and 105% | 104 | 105 | 100 | 104 | 101 | 111 | 98
CC(O)(CS(=O)(=O)c1ccc(F)cc1)C(=O)Nc1ccc(C#N)c(C(F)(F)F)c1 (stereo not given) [Bicalutamide (Casodex)] | 95.5% and 101% | 106 | 95.4 | 102 | 98.7 | 98.8 | 93.8 | 91.8
O=C(O)C(=O)c1cn(Cc2ccccc2)c2ccc(-c3ccc(OC(F)(F)F)cc3)cc12 [Tiplaxtinin (PAI-039)] | 84.4% and 88.9% | 90.3 | 92.3 | 101 | 90.9 | 93.8 | 97.4 | 103
CCCC[N+]1(C)[C@@H]2CC(OC(=O)[C@H](CO)c3ccccc3)C[C@H]1[C@@H]1O[C@@H]12 (stereo not given in full) [Butylscopolamine bromide (Scopolamine butylb] | 108% and 95.5% | 97.8 | 102 | 110 | 97.5 | 103 | 94.3 | 105
CCc1c2c(nc3ccccc13)-c1cc3c(c(=O)n1C2)COC(=O)[C@]3(O)CC [7-Ethylcamptothecin] | 7.64% and 19.6% | 10.4 | 5.75 | 3.52 | 0.48 | 0.48 | 0.36 | 0.82
CN(C)[C@@H]1C(=O)C(C(N)=O)=C(O)[C@@]2(O)C(=O)C3=C(O)c4c(O)cccc4[C@@](C)(O)[C@H]3[C@H](O)[C@@H]12 [Oxytetracycline dihydrate] | 98.3% and 102% | 101 | 104 | 100 | 97.6 | 103 | 103 | 92.6
Cc1ccccc1-n1c(Cn2ncc3c(N)ncnc32)nc2cccc(C)c2c1=O | 93.5% and 98.8% | 91.3 | 90.7 | 93.7 | 81.9 | 81.3 | 81.5 | 83.9
NCC(O)c1ccc(O)cc1 (racemic) [(+,-)-Octopamine HCl] | 91.4% and 95.7% | 97.6 | 96.5 | 96.5 | 99.5 | 96.8 | 93.1 | 97.3
O=C(CC1NCCCC1O)Cn1cnc2cc(Br)c(Cl)cc2c1=O (stereo not given) [Halofuginone] | 6.09% and 15.2% | 11 | 8.89 | 3.03 | 0.77 | 0.52 | 0.78 | 5.46
CC(C)=CCCC(C(=O)O)C1CCC2(C)C3=C(CCC12C)C1(C)CCC(=O)C(C)(C)C1CC3 (stereo not drawn) [Beta-Elemonic] | 96% and 89.7% | 87.7 | 92.7 | 99 | 88.8 | 93.1 | 100 | 101
CCC1CN2CCC3(C(=O)Nc4ccccc43)C2CC1C(=COC)C(=O)OC (stereo not given) [Isorhychophylline] | 95.3% and 96.3% | 95.5 | 83.5 | 72 | 92.5 | 89.1 | 97.3 | 89.8
Cc1cccc(C)c1NC(=O)CN1CCCC1=O [Nefiracetam (Translon)] | 108% and 104% | 107 | 109 | 107 | 105 | 100 | 103 | 110
CC(=O)O[C@H]1CC[C@H]2[C@@H]3CCC4=CC(=O)CCC4=C3C=C[C@]12C [Trenbolone acetate] | 98.4% and 111% | 98.9 | 87.2 | 96 | 83 | 102 | 114 | 101

Compound | cell viability (K562; SRSF2 genotype: SRSF2 P95H/wt) | cell viability (K562; SRSF2 genotype: SRSF2 wt/wt) [%] | cell viability (MARIMO; SRSF2 genotype: SRSF2 P95H/wt) [%] | cell viability (MARIMO; SRSF2 genotype: SRSF2 wt/wt) [%] | cell viability (MOLM14; SRSF2 genotype: SRSF2 P95H/wt) [%] | cell viability (MOLM14; SRSF2 genotype: SRSF2 wt/wt) [%] | cell viability (OCI-AML2; SRSF2 genotype: P95H/wt) [%] | cell viability (OCI-AML2; SRSF2 genotype: wt/wt) [%]
O=C([O-])C(Cl)Cl.[Na+] [Sodium dichloroacetate (DCA)] | 96.5% and 94.6% | 97.6 | 96.1 | 104 | 95.3 | 99 | 96.7 | 101
COC(=O)Nc1nc2ccccc2[nH]1 [Carbendazim] | 35% and 44.4% | 51.9 | 36.2 | 31.8 | 58.5 | 49 | 60.5 | 52.2
C=C[C@H]1CN2CC[C@@]3(C(=O)Nc4ccccc43)[C@@H]2C[C@@H]1/C(=C\OC)C(=O)OC [Isocorynoxeine] | 81.8% and 92.6% | 82.3 | 77.4 | 72.7 | 84.4 | 79.5 | 88.2 | 83.3
Cl[TeH]1(Cl)(Cl)OCCO1.N | 86.8% and 76.3% | 75 | 78 | 83.5 | 71.3 | 74.3 | 76.1 | 84.1
COc1cc2c(cc1O)C[C@H]1c3c(cc(O)c(OC)c3-2)CCN1C [Boldine] | 99.6% and 100% | 99 | 94.1 | 88.6 | 96.5 | 101 | 95.3 | 91
COC1CC(OC2CCC3(C)C4CCC5(C)C(C6=CC(=O)OC6)CCC5(O)C4CCC3(O)C2)OC(C)C1OC1OC(CO)C(O)C(O)C1O (stereo not given) [Periplocin] | 8.96% and 10.7% | 11.7 | 11.5 | 4.97 | 3.28 | 0.9 | 1.16 | 4.41
O=Cc1ccccc1 [Benzoic aldehyde] | 98.9% and 98% | 95 | 86.4 | 91.5 | 93 | 92.4 | 85.4 | 88.3
C[C@@]12C[C@@H](c3ccoc3)OC(=O)[C@@H]1CC[C@]1(C)[C@H]2[C@@H]2C=C[C@@]1(O)C(=O)O2 [Columbin] | 104% and 96.4% | 102 | 99 | 106 | 108 | 100 | 104 | 103
O=C(c1ccccc1O)c1[nH]c(Cl)c(Cl)c1-n1c(C(=O)c2ccccc2O)cc(Cl)c1Cl [Marinopyrrole A (Maritoclax)] | 12.6% and 15.9% | 14.3 | 24.9 | 21.3 | 13.5 | 12.8 | 4.26 | 11.9
C[C@H]1CCC/C=C/[C@@H]2C[C@H](O)C[C@H]2[C@H](O)/C=C/C(=O)O1 [Brefeldin A] | 19% and 24.5% | 24.1 | 9.22 | 6.8 | 6.71 | 4.1 | 4.83 | 18.7
C=CC1CN2CCC1CC2C(O)c1ccnc2ccccc12 (stereo not given) [Cinchonine.cdx] | 98.1% and 107% | 102 | 105 | 105 | 95.8 | 104 | 120 | 99.7
CC12NC(Cc3ccccc31)c1ccccc12 (single isomer, unassigned; (+)) [(+)-MK 801 maleate] | 92.8% and 93.5% | 93.2 | 85.7 | 91.7 | 91 | 91.5 | 86.7 | 99.1
CC(=O)OC(C)(C)/C=C/C(=O)[C@](C)(O)[C@H]1[C@H](O)C[C@@]2(C)[C@@H]3CC=C4[C@H](C[C@H](O)C(=O)C4(C)C)[C@]3(C)C(=O)C[C@]12C [Cucurbitacin B] | 19.7% and 26.4% | 28.1 | 8.8 | 16.8 | 0.7 | 0.57 | 0.29 | 3.38
OC(c1ccccc1)(c1ccccc1)C1CCNCC1 [Azacyclonol] | 93.7% and 92.3% | 95.1 | 85.4 | 94.4 | 94.7 | 97.8 | 89 | 94.5
CC1=C2C(=O)[C@H]3[C@@H](CC=C4C[C@@H](O)CC[C@@]43C)[C@@H]2CC[C@]12O[C@@H]1C[C@H](C)CN[C@H]1[C@H]2C [Jervine] | 91.9% and 81.4% | 85.2 | 89.1 | 98.5 | 91.4 | 101 | 92.7 | 92.4
OC(CNc1ccccc1)Cn1c2ccc(Br)cc2c2cc(Br)ccc21 (stereo not given) | 74.2% and 72.5% | 66.2 | 85.1 | 98.2 | 87.2 | 58.1 | 52.3 | 83.5
COc1ccc(N(C(=O)Oc2c(C)cccc2C)c2ccnc(Nc3ccc(N4CCN(C)CC4)cc3)n2)c(OC)c1 | 7.22% and 20.7% | 6.62 | 72.3 | 58.7 | 38.8 | 35.4 | 23.5 | 28.6
CCC(COC(=O)c1cc(OC)c(OC)c(OC)c1)(c1ccccc1)N(C)C (stereo not given) [Trimebutine] | 94.7% and 99.7% | 97.2 | 87.4 | 109 | 97.9 | 104 | 92.5 | 97.8
ClCCN(Cc1ccccc1)Cc1ccccc1 [Dibenamine Hydrochloride] | 103% and 95.7% | 91.5 | 94.9 | 104 | 94.8 | 103 | 83.5 | 89.3
CC(C)[C@]12O[C@H]1[C@@H]1O[C@@]13[C@@]1(C)CCC4=C(COC4=O)[C@@H]1C[C@@H]1O[C@@]13C2=O [Triptonide] | 5.3% and 13.3% | 8.48 | 12.8 | 5.79 | 2.66 | 0.71 | 5.01 | 15.2
